Data published in PubChem BioAssay (NCATS).
Records with an inconclusive call do not appear. Where a call stands in place of a potency, no number is given. Active and inactive are the calls of the source. Unless noted, the call rests on the fitted dose curve.

Columns and labels:
[1] = Primary qHTS for Huh7 cytotoxicity: counterscreen for inhibitors of MERS-S pseudotyped particle cell entry (AID 1479147)
[2] = Primary qHTS for inhibitors of MERS-S pseudo-typed particle cell entry (AID 1479149); further: nearly all actives have a fitted effect of over 60% in size; further: potency means the concentration at half of the fitted maximal effect
[3] = Primary qHTS for Vero E6 cytotoxicity: counterscreen for inhibitors of SARS-S pseudo-typed particle cell entry (AID 1479150)
[4] = Confirmatory qHTS for VERO E6 Cytotoxicity Assay: Counterscreen for SARS-CoV-2 CPE Assay (AID 1508605); further: nearly all actives have a fitted effect of over 60% in size; further: potency means the concentration at half of the fitted maximal effect
[5] = Confirmatory qHTS for activators (rescue) of SARS-CoV-2 Cytopathic Effect (CPE) (AID 1508606); details: Vero E6 SARS-CoV-2 CPE rescue, viability luminescence; further: potency means the concentration at half of the fitted maximal effect; nearly all actives have a fitted effect of over 70% in size
[6] = Primary qHTS for inhibitors of La Crosse Virus (LACV) - induced cell death in SH-SY5Y cells (AID 1508616; active means well fitted curve in the direction sought with a large enough effect; an effect the other way counts as inactive or inconclusive;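 further: top concentration of the series differs between compounds; higher means more rescue of cells from virus-induced death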)
In short: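 Cytopathicity rescue screen: compounds pinned onto SH-SY5Y cells, which are then infected with LACV (MOI 0.01) and held 6 days at 37C. Percent activity is scaled between infected DMSO control and uninfected DMSO control.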

[7] = molecular target: Calcium and integrin-binding protein 1 (Homo sapiens) (UniProt Q99828); assay: Primary qHTS for Identification of Calcium Integrin Binding Protein 1 (CIB1) Competitor (AID 1508620; active means well fitted curve in the direction sought with a large enough effect; an effect the other way counts as inactive or inconclusive;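 further: GST tagged CIB1 binding a fluorescein labelled alphaIIb integrin peptide tracer; top concentration of the series differs between compounds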)
In short: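 Fluorescence polarization competition: GST-tagged CIB1 (1 uM final) preincubated with compound 15 min at room temperature, then FITC-labelled alphaIIb peptide (100 nM final) added. After 15 min at room temperature, polarization read at Ex 480/Em 540.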

[8] = Primary qHTS for small molecule stabilizers of the endoplasmic reticulum resident proteome: Secreted ER Calcium Modulated Protein (SERCaMP) assay (AID 1508630; active means well fitted curve in the direction sought with a large enough effect; an effect the other way counts as inactive or inconclusive)
In short: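 The SH-SY5Y reporter protocol was run at 3 concentrations up to 38.3 uM (primary) or 11 concentrations (follow-up): 16 h compound, 100 nM thapsigargin for 4 h, then extracellular luciferase luminescence.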

Chain of Calcium and integrin-binding protein 1 (Homo sapiens) (Q99828 whole entry, looked up): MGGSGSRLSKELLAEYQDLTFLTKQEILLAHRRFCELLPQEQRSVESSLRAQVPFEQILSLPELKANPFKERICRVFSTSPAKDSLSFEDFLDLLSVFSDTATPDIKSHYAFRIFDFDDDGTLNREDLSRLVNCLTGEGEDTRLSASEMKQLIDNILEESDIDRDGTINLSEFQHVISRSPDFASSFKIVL

Cc1ccnc(NS(=O)(=O)c2ccc(N)cc2)n1
Potency [1]: inactive | Potency [2]: inactive | Potency [3]: inactive

CN1[C@@H]2CC[C@H]1CC(OC(c1ccccc1)c1ccccc1)C2 (some centres not stated)
Potency [1]: inactive | Potency [2]: 14.1 µM (active) | Potency [3]: inactive | Potency [4]: inactive

Cc1ccc(C(=O)C(C)CN2CCCCC2)cc1 (configuration not stated)
Potency [1]: inactive | Potency [2]: inactive | Potency [3]: inactive

CCOC(=O)C1=C[C@@H](OC(CC)CC)[C@H](NC(C)=O)[C@@H](N)C1
Potency [1]: inactive | Potency [2]: inactive | Potency [3]: inactive

C[C@@H]1CN(c2c(F)c(F)c3c(=O)c(C(=O)O)cn(C4CC4)c3c2F)C[C@H](C)N1
Potency [1]: inactive | Potency [2]: inactive | Potency [3]: inactive

CC(C)Cc1ccc(CC(=O)O)cc1
Potency [1]: inactive | Potency [2]: inactive | Potency [3]: inactive

O=C(NCC(O)CO)c1c(I)c(C(=O)NCC(O)CO)c(I)c(N(CCO)C(=O)CO)c1I (configuration not stated)
Potency [1]: inactive | Potency [2]: inactive | Potency [3]: inactive

CC(C)(C)NCC(O)c1cc(O)cc(O)c1 (configuration not stated)
Potency [1]: inactive | Potency [2]: inactive | Potency [3]: inactive

COc1ccc2c(c1)c(CC(=O)OC/C=C(\C)CC/C=C(\C)CCC=C(C)C)c(C)n2C(=O)c1ccc(Cl)cc1
Potency [1]: inactive | Potency [2]: inactive | Potency [3]: inactive

COc1cc(C)nc(-n2nc(C)cc2OC)n1
Potency [1]: inactive | Potency [3]: inactive

Oc1ccc(Cl)c2cccnc12
Potency [2]: inactive | Potency [3]: inactive

C[n+]1c2cc(N)ccc2cc2ccc(N)cc21 (tested in a mixture with another compound)
Potency [2]: 7.94 µM (active)

CN(C)CCOc1ccc(/C(=C(/CCCl)c2ccccc2)c2ccccc2)cc1
Potency [1]: inactive | Potency [3]: inactive

O=C(OCc1ccccc1)c1ccccc1
Potency [1]: inactive | Potency [3]: inactive

C=CCN1C[C@H](C(=O)N(CCCN(C)C)C(=O)NCC)C[C@@H]2c3cccc4[nH]cc(c34)C[C@H]21
Potency [1]: inactive | Potency [3]: inactive

CCN(CC)CC#CCOC(=O)C(O)(c1ccccc1)C1CCCCC1 (configuration not stated)
Potency [1]: inactive | Potency [3]: inactive

CC(=O)O[C@]1(C(C)=O)CC[C@H]2[C@@H]3C[C@H](C)C4=CC(=O)CC[C@]4(C)[C@H]3CC[C@@]21C
Potency [1]: inactive | Potency [3]: inactive

NC(N)=NS(=O)(=O)c1ccc(N)cc1
Potency [1]: inactive | Potency [3]: inactive

CC(C)(C)CC(C)(C)c1ccc(OCCOCC[N+](C)(C)Cc2ccccc2)cc1
Potency [1]: inactive | Potency [3]: inactive

O=C(O[C@H]1CN2CCC1CC2)N1CCc2ccccc2[C@@H]1c1ccccc1
Potency [1]: inactive | Potency [3]: inactive

CNCCCC12CCC(c3ccccc31)c1ccccc12
Potency [1]: inactive | Potency [3]: inactive | Potency [4]: inactive

CN(C)c1ccc2nc3ccc(=[N+](C)C)cc-3sc2c1
Potency [2]: 7.08 µM (active)

N#Cc1ccc2c(c1)N(CCCN1CCC(O)CC1)c1ccccc1S2
Potency [1]: inactive | Potency [3]: inactive | Potency [4]: inactive | Potency [5]: 11.2 µM (active)

O=c1[nH]c(=O)n([C@H]2C[C@H](O)[C@@H](CO)O2)cc1F
Potency [2]: inactive | Potency [3]: inactive

OCCN1CCN(CC/C=C2/c3ccccc3Sc3ccc(C(F)(F)F)cc32)CC1
Potency [3]: inactive

CC(=O)S[C@@H]1CC2=CC(=O)CC[C@]2(C)[C@H]2CC[C@@]3(C)[C@@H](CC[C@@]34CCC(=O)O4)[C@H]12
Potency [2]: inactive | Potency [3]: inactive

CCOc1ccc2nc3cc(N)ccc3c(N)c2c1
Potency [1]: inactive | Potency [3]: inactive

CN(C)CCc1c[nH]c2cccc(OP(=O)(O)O)c12
outcome [6]: inactive | Potency [7]: inactive | Potency [8]: inactive

CN1CCN(C(c2ccccc2)c2ccc(Cl)cc2)CC1 (configuration not stated)
Potency [1]: inactive | Potency [3]: inactive | Potency [4]: inactive

O=C(N/N=C/c1ccc([N+](=O)[O-])o1)c1cc([N+](=O)[O-])cc([N+](=O)[O-])c1O
outcome [6]: inactive | Potency [7]: inactive | Potency [8]: inactive

CCN(CC)C(C)CN1c2ccccc2Sc2ccccc21 (configuration not stated)
Potency [1]: inactive | Potency [3]: inactive

CNCCC=C1c2ccccc2CCc2ccccc21
Potency [3]: inactive | Potency [4]: inactive

CNCCCCOc1ccccc1Cc1ccccc1
Potency [3]: inactive | Potency [4]: inactive

O=C1c2ccccc2C(=O)C1C(=O)C(c1ccccc1)c1ccccc1
outcome [6]: inactive | Potency [7]: inactive | Potency [8]: inactive

COc1ccc(-c2ccc3cc(C(=O)O)ccc3c2)cc1C12CC3CC(CC(C3)C1)C2
Potency [1]: inactive | Potency [3]: inactive

CC(=O)[C@H]1CC[C@H]2[C@@H]3C=CC4=CC(=O)CC[C@@]4(C)[C@@H]3CC[C@]12C
Potency [1]: inactive | Potency [3]: inactive

Cc1ccc(Nc2nccc(N(C)c3ccc4c(C)n(C)nc4c3)n2)cc1S(N)(=O)=O
Potency [1]: inactive | Potency [3]: inactive

C#CCC(Cc1cnc2nc(N)nc(N)c2n1)c1ccc(C(=O)N[C@@H](CCC(=O)O)C(=O)O)cc1 (some centres not stated)
Potency [2]: inactive

CN(c1nccc(=O)[nH]1)C1CCN(c2nc3ccccc3n2Cc2ccc(F)cc2)CC1
Potency [1]: inactive | Potency [3]: inactive

CC(=O)N1CCN(c2ccc(OC[C@H]3CO[C@](Cn4ccnc4)(c4ccc(Cl)cc4Cl)O3)cc2)CC1
Potency [2]: 7.94 µM (active)

CN1CCN(CCC=C2c3ccccc3Sc3ccc(S(=O)(=O)N(C)C)cc32)CC1
Potency [2]: inactive | Potency [4]: 11.2 µM (active)

O=c1[nH]c(=O)n([C@H]2C[C@H](O)[C@@H](CO)O2)cc1Br
Potency [1]: inactive | Potency [3]: inactive

Nc1ncn([C@H]2C[C@H](O)[C@@H](CO)O2)c(=O)n1
Potency [1]: inactive | Potency [3]: inactive

COc1cc(C)c(Cc2cnc(N)nc2N)cc1OC
Potency [1]: inactive | Potency [3]: inactive

CC(=O)OCC(=O)[C@H]1CC[C@H]2[C@@H]3CCC4=CC(=O)CC[C@]4(C)[C@H]3CC[C@]12C
Potency [1]: inactive | Potency [3]: inactive

CCOC(=O)C1=C(COCCN)NC(C)=C(C(=O)OC)C1c1ccccc1Cl (configuration not stated)
Potency [1]: inactive | Potency [2]: inactive | Potency [3]: inactive | Potency [4]: inactive

Cc1cc(C(C#N)c2ccc(Cl)cc2)c(Cl)cc1NC(=O)c1cc(I)cc(I)c1O (configuration not stated)
Potency [2]: 20 µM (active)
